Measurements: PubChem BioAssay AID1159580 (chemical genetic matrix, 2015)
“And” between values parts separate entries of the source, which are not always exact repeats. Equal entries are not always repeated. Among all 5,500 compounds or so, about 2,000 (36%) were called active. Another 18% or so got no clear call; they are omitted. Cut-off read from the data, not from the text of the source: active = normalized growth mostly below about 0.91 (no sharp cut-off); inconclusive = no clear call, values can overlap the other calls; inactive = mostly above about 0.92. The list shows a part of the results.

Experiment: chemical genetic growth profiling, strain panel (AID 1159580);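 note: tested at 20 µM; growth read once vehicle control cultures reached saturation at 30 °C; 1 = growth at the plate median or of vehicle wells; lower values mean less growth of the strain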
Conditions: S. cerevisiae deletion strains, growth OD

Measured: normalized growth

COC(=O)[C@@H]1C(O)CC[C@H]2CN3CCc4c([nH]c5ccccc45)[C@@H]3C[C@@H]21 (some centres not stated)
inactive: locus YAL013W, strain DEP1, hits give low values 0.998 | locus YAL021C, strain ccr4, hits give low values 1.01 | locus YAL026C, strain drs2, hits give low values 1.01 | locus YAL030W, strain snc1, hits give low values 1.01 | locus YBL061C, strain skt5, hits give low values 1.01 | locus YBR009C, strain hhf1, hits give low values 0.998 | locus YBR021W, strain FUR4, hits give low values 1.01 | locus YBR023C, strain chs3, hits give low values 1.02 | locus YBR171W, strain sec66, hits give low values 1.02 | locus YBR229C, strain ROT2, hits give low values 0.99 | locus YBR231C, strain swc5, hits give low values 0.999 | locus YBR279W, strain paf1, hits give low values 1.02 | locus YCL011C, strain gbp2, hits give low values 1.01 | locus YCL016C, strain dcc1, hits give low values 1.02 | locus YCL029C, strain bik1, hits give low values 0.993 | locus YCL061C, strain MRC1, hits give low values 1.01 | locus YCL069W, strain vba3, hits give low values 1.01 | locus YCR088W, strain abp1, hits give low values 1.01 | locus YDL005C, strain med2, hits give low values 1.01 | locus YDL035C, strain GPR1, hits give low values 0.994 | locus YDL040C, strain nat1, hits give low values 1.01 | locus YDL074C, strain BRE1, hits give low values 1.01 | locus YDL101C, strain DUN1, hits give low values 0.99 | locus YDL134C, strain PPH21, hits give low values 0.996 | locus YDL185W, strain tfp1, hits give low values 0.971 | locus YDL192W, strain arf1, hits give low values 0.983 | locus YDR001C, strain nth1, hits give low values 1.02 | locus YDR069C, strain doa4, hits give low values 0.999 | locus YDR101C, strain arx1, hits give low values 1 | locus YDR137W, strain rgp1, hits give low values 1.02 | locus YDR150W, strain NUM1, hits give low values 0.973 | locus YDR159W, strain sac3, hits give low values 0.996 | locus YDR162C, strain NBP2, hits give low values 1.02 | locus YDR195W, strain ref2 1.02 | locus YDR297W, strain sur2, hits give low values 1.03 | locus YDR318W, strain mcm21, hits give low values 0.981 | locus YDR334W, strain swr1, hits give low values 1.02 | locus YDR335W, strain msn5, hits give low values 1.02 | locus YDR388W, hits give low values 0.999 | locus YDR392W, strain spt3, hits give low values 0.92 | locus YDR502C, strain sam2, hits give low values 1.01 | locus YEL003W, strain gim4, hits give low values 1.02 | locus YEL037C, strain rad23, hits give low values 1.03 | locus YEL061C, strain CIN8 (second series), hits give low values 1.02 | locus YEL061C, strain CIN8, hits give low values 0.998 | locus YER015W, strain faa2, hits give low values 1.01 | locus YER016W, strain bim1, hits give low values 1.02 | locus YER110C, hits give low values 0.982 | locus YER111C, strain swi4, hits give low values 1.01 | locus YER155C, strain BEM2 (second series), hits give low values 1.01 | locus YER155C, strain BEM2, hits give low values 0.992 | locus YER167W, strain BCK2, hits give low values 0.979 | locus YFR010W, strain ubp6, hits give low values 1.01 | locus YGL078C, strain dbp3, hits give low values 0.982 | locus YGL086W, strain mad1, hits give low values 0.955 | locus YGL167C, strain pmr1, hits give low values 1.01 | locus YGL173C, strain kem1, hits give low values 1 | locus YGL227W, strain vid30, hits give low values 1.02 | locus YGL240W, strain doc1, hits give low values 0.992 | locus YGL248W, strain PDE1, hits give low values 0.982 | locus YGL253W, strain hxk2, hits give low values 1.02 | locus YGR078C, strain PAC10, hits give low values 1 | locus YGR135W, strain pre9, hits give low values 1.01 | locus YGR229C, strain SMI1, hits give low values 1.03 | locus YGR252W, strain gcn5, hits give low values 1.01 | locus YHR013C, strain ard1, hits give low values 1.02 | locus YHR027C, strain rpn1, hits give low values 1.02 | locus YHR030C, strain SLT2, hits give low values 0.991 and 1.02 | locus YHR079C, strain IRE1 (second series), hits give low values 1.01 | locus YHR079C, strain IRE1, hits give low values 1.02 | locus YHR094C, strain hxt1, hits give low values 0.974 | locus YHR129C, strain ARP1, hits give low values 0.998 | locus YHR142W, strain chs7, hits give low values 1.02 | locus YHR200W, strain rpn10, hits give low values 0.988 | locus YIL066C, strain RNR3, hits give low values 0.984 | locus YIL073C, strain SPO22, hits give low values 0.915 | locus YIL125W, strain kgd1, hits give low values 0.981 | locus YIR030C, strain dcg1, hits give low values 0.994 | locus YJL092W, strain hpr5, hits give low values 1.01 | locus YJL095W, strain BCK1 (second series), hits give low values 1 | locus YJL095W, strain BCK1, hits give low values 1.03 and 1.02 | locus YJL115W, strain asf1, hits give low values 1.02 | locus YJL129C, strain trk1, hits give low values 1.03 | locus YJL134W, strain LCB3, hits give low values 0.985 | locus YJL154C, strain vps35, hits give low values 1.02 | locus YJL164C, strain tpk1, hits give low values 0.999 | locus YJL166W, strain qcr8, hits give low values 1.01 | locus YJL168C, strain set2, hits give low values 1 | locus YJL187C, strain SWE1 (second series), hits give low values 0.995 | locus YJL187C, strain SWE1, hits give low values 1.01 | locus YJR043C, strain POL32, hits give low values 0.998 | locus YJR066W, strain TOR1, hits give low values 0.954
